Measurements published in the OligoGym collection.

Molecular target: ANKRD40
Experiment: pooled miR-30 sensor sort-seq; sequence = guide strand
Settings: shRNA
Further: reference of the scale not given here.

How did the sensor-assay potency score (higher = more potent) turn out when TTTTGTGGTAAGAATTTCTTTG was run?
Its sensor-assay potency score (higher = more potent) is -0.767.

For TAACTTTCTGATCTTCTCCACT, which sensor-assay potency score (higher = more potent) is on record?
Its sensor-assay potency score (higher = more potent) is -1.02.

Which sensor-assay potency score (higher = more potent) does the source give for TTGTCCTTCCTTAACAGAGTAT here?
The sensor-assay potency score (higher = more potent) was -0.746.

How did the sensor-assay potency score (higher = more potent) turn out when TAACAGGTAAGAGACCACCTGA was run?
The sensor-assay potency score (higher = more potent) was -0.364.

For ATTATTTTCACTTATCATCAGA, which sensor-assay potency score (higher = more potent) is on record?
The sensor-assay potency score (higher = more potent) was -0.625.

With TGATCTTCTCCACTTGATCTGG as the sequence, how does the sensor-assay potency score (higher = more potent) read?
Its sensor-assay potency score (higher = more potent) is -0.74.

TTCACTTATCATCAGAACCAGT was tested. Which sensor-assay potency score (higher = more potent) did it give?
Its sensor-assay potency score (higher = more potent) is -0.41.

With TTGATCTGGATTAACACCCAGC as the sequence, how does the sensor-assay potency score (higher = more potent) read?
Its sensor-assay potency score (higher = more potent) is -0.194.

With TCGAGCAACATCCTTGTCCTTC as the sequence, how does the sensor-assay potency score (higher = more potent) read?
Its sensor-assay potency score (higher = more potent) is -0.697.

How did the sensor-assay potency score (higher = more potent) turn out when TTCCTTAACAGAGTATTGGGTA was run?
Its sensor-assay potency score (higher = more potent) is 0.698.

With TATCATCAGAACCAGTTCCAGC as the sequence, how does the sensor-assay potency score (higher = more potent) read?
The sensor-assay potency score (higher = more potent) was -0.968.

Which sensor-assay potency score (higher = more potent) does the source give for TTGGAGTCGAGCAACATCCTTG here?
Its sensor-assay potency score (higher = more potent) is -0.239.

Molecular target: ANKRD53
Experiment: as above
Settings: shRNA

Which sensor-assay potency score (higher = more potent) does the source give for AAACTTGTACTCCTCTACCAGG here?
The sensor-assay potency score (higher = more potent) was -1.13.

Which sensor-assay potency score (higher = more potent) does the source give for TTTCTGATAGCAGCTTCTCTGA here?
Its sensor-assay potency score (higher = more potent) is -1.05.

How did the sensor-assay potency score (higher = more potent) turn out when TTGCTTGGTATTGGAGACCAGA was run?
The sensor-assay potency score (higher = more potent) was -0.812.

With TAGTAGAGAAATGTCCTGCCAT as the sequence, how does the sensor-assay potency score (higher = more potent) read?
Its sensor-assay potency score (higher = more potent) is -0.32.

For TTCATTTTCGTCATCTCACGGG, which sensor-assay potency score (higher = more potent) is on record?
The sensor-assay potency score (higher = more potent) was 0.469.

With TTTCTGAGTGCCAGCTTCCGGA as the sequence, how does the sensor-assay potency score (higher = more potent) read?
Its sensor-assay potency score (higher = more potent) is -1.18.

How did the sensor-assay potency score (higher = more potent) turn out when TTGGACTCCGCGTCAGTCCAGG was run?
Its sensor-assay potency score (higher = more potent) is -1.11.

TTGCTAACATTCCACATTGTGG was tested. Which sensor-assay potency score (higher = more potent) did it give?
The sensor-assay potency score (higher = more potent) was -1.32.
